This is part of a sample that, as a whole, favours compounds with a hit. Of some 83,000 tested, about 20% had one in any assay.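 Negative percent growth values reflect cell death: -40 means 40% of the cells present at the start died, and -100 means all died.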 A number with no mark means an inactive call. Calls of active or inactive are those of the source. How the source made its calls: active means growth percent below 10; inactive means the rest.
What was measured:
Test in all cases: NCI-60 one-dose screen, 48 h (100 = growth as untreated, 0 = no growth, -100 = all killed)
SK-MEL-2 melanoma = settings: 10 µM unless noted
EKVX NSCLC = settings: 10 µM unless noted
SN12C renal = settings: 10 µM unless noted
UO-31 renal = settings: 10 µM unless noted
TK-10 renal = settings: 10 µM unless noted
ACHN renal = settings: 10 µM unless noted
CAKI-1 renal = settings: 10 µM
CCRF-CEM leukemia = settings: 10 µM unless noted
MOLT-4 leukemia = settings: 10 µM unless noted
A498 renal = settings: 10 µM unless noted

C[C@H]1[C@H](C)CC[C@]2(COC(=O)c3cccnc3)CC[C@]3(C)C(=CC[C@@H]4[C@@]5(C)CCCNC(C)(C)[C@@H]5CC[C@]43C)[C@H]12
growth (SK-MEL-2 melanoma): 98.6% | growth (EKVX NSCLC): 89.7% | growth (SN12C renal): 67.6% | growth (UO-31 renal): 59.3% | growth (TK-10 renal): 79.9% | growth (ACHN renal): 75.7% | growth (CAKI-1 renal): 61.5% | growth (CCRF-CEM leukemia): 50.1% | growth (MOLT-4 leukemia): 44%

COc1cc(C(=O)C[n+]2ccc3ccccc3c2)cc(OC)c1OC
growth (SK-MEL-2 melanoma): 102% | growth (EKVX NSCLC): 98.6% | growth (SN12C renal): 90.4% | growth (UO-31 renal): 94.2% | growth (TK-10 renal): 112% | growth (ACHN renal): 106% | growth (CAKI-1 renal): 92.6% | growth (CCRF-CEM leukemia): 97% | growth (MOLT-4 leukemia): 106%

CC(=O)NC(C)(C)C(=O)N1CCC[C@H]1C(=O)NC(C)(C)C(=O)N[C@@H](C)C(=O)NC(C)(C)C(=O)NC(C)(C)C(=O)N[C@@H](CCC(N)=O)C(=O)NC(C)(C)C(=O)N[C@H](C(=O)NC(C)(C)C(=O)NCC(=O)N[C@@H](CC(C)C)C(=O)NC(C)(C)C(=O)N1CCC[C@H]1C(=O)N[C@H](C(=O)NC(C)(C)C(=O)NC(C)(C)C(=O)N[C@@H](CCC(N)=O)C(=O)N[C@@H](CCC(N)=O)C(=O)N[C@H](CO)Cc1ccccc1)C(C)C)C(C)C
growth (SK-MEL-2 melanoma): 0.326% [4.25 µM] (active) | growth (EKVX NSCLC): 65% [4.25 µM] | growth (SN12C renal): 13.4% [4.25 µM] | growth (UO-31 renal): 97.7% [4.25 µM] | growth (TK-10 renal): 59.2% [4.25 µM] | growth (ACHN renal): 96.3% [4.25 µM] | growth (A498 renal): 25% [4.25 µM] | growth (CCRF-CEM leukemia): 36.3% [4.25 µM] | growth (MOLT-4 leukemia): 35.6% [4.25 µM]

CC(=O)C1=NN(c2ccc(Cl)cc2)C(=O)CN1C
growth (SK-MEL-2 melanoma): 102% | growth (EKVX NSCLC): 95.7% | growth (SN12C renal): 102% | growth (UO-31 renal): 93% | growth (TK-10 renal): 91.2% | growth (ACHN renal): 99.4% | growth (CAKI-1 renal): 95.7% | growth (MOLT-4 leukemia): 107%

COc1cccc(/C=C/C(=O)c2ccc(NC(=O)COc3cccc4cccnc34)cc2)c1
growth (SK-MEL-2 melanoma): 100% | growth (EKVX NSCLC): 93.2% | growth (SN12C renal): 95.4% | growth (UO-31 renal): 82.8% | growth (TK-10 renal): 109% | growth (ACHN renal): 101% | growth (CAKI-1 renal): 92.1% | growth (CCRF-CEM leukemia): 95.3% | growth (MOLT-4 leukemia): 88.9%

CN1CCN(c2ccc3c(C(N)=O)c(NC(=O)c4ccc(C(C)(C)C)cc4)sc3c2)CC1
growth (SK-MEL-2 melanoma): 97.4% | growth (EKVX NSCLC): 85.2% | growth (SN12C renal): 90% | growth (UO-31 renal): 97.5% | growth (TK-10 renal): 123% | growth (ACHN renal): 96.4% | growth (CAKI-1 renal): 100% | growth (CCRF-CEM leukemia): 53.3% | growth (MOLT-4 leukemia): 41.9%

Cc1nn(-c2ccccc2)c2nc(CCl)[nH]c(=O)c12
growth (SK-MEL-2 melanoma): 105% | growth (EKVX NSCLC): 99.2% | growth (SN12C renal): 95.7% | growth (UO-31 renal): -86.3% (active) | growth (TK-10 renal): 63.3% | growth (ACHN renal): 90.3% | growth (CAKI-1 renal): 99.6% | growth (MOLT-4 leukemia): 79.6%

O=C(Nc1ccc(Cl)cc1)Nc1nc2ccc([N+](=O)[O-])cc2s1
growth (SK-MEL-2 melanoma): -40.8% (active) | growth (EKVX NSCLC): 4.04% (active) | growth (SN12C renal): -0.314% (active) | growth (UO-31 renal): 3.55% (active) | growth (TK-10 renal): -20.5% (active) | growth (ACHN renal): 0.28% (active) | growth (CAKI-1 renal): -16.5% (active) | growth (MOLT-4 leukemia): -7.74% (active)

CCOP(=O)(OCC)OC[C@]12CCC(C)(C)C[C@H]1C1=CC[C@@H]3[C@@]4(C)C/C(=C\c5cccnc5)[C@H](OP(=O)(OCC)OCC)C(C)(C)[C@@H]4CC[C@@]3(C)[C@]1(C)CC2
growth (SK-MEL-2 melanoma): 45.1% | growth (EKVX NSCLC): 29.9% | growth (SN12C renal): 29.3% | growth (UO-31 renal): 29.9% | growth (TK-10 renal): 37.3% | growth (ACHN renal): 27.8% | growth (CAKI-1 renal): 31% | growth (CCRF-CEM leukemia): 25.3% | growth (MOLT-4 leukemia): 9.52% (active)

O=c1c2c(O)cccc2oc2c3c(cc(O)c12)O[C@H]1OC=C[C@@H]31
growth (SK-MEL-2 melanoma): 95.5% | growth (EKVX NSCLC): 42.8% | growth (SN12C renal): 92.6% | growth (UO-31 renal): 79.3% | growth (TK-10 renal): 89.5% | growth (ACHN renal): 74.9% | growth (A498 renal): 89.1% | growth (CCRF-CEM leukemia): 92.7% | growth (MOLT-4 leukemia): 88.5%

CCCCCCCCCC[C@@H](C)[C@@H]1CC(=O)N[C@H]([C@@H](C)O)C(=O)N[C@@H](C)C(=O)N[C@H](C)C(=O)N[C@@H](CCC(N)=O)C(=O)N[C@H](Cc2ccc(O)cc2)C(=O)N[C@@H](C(C)CC)C(=O)O1 (stereo partly drawn)
growth (SK-MEL-2 melanoma): 65.5% | growth (EKVX NSCLC): 66.6% | growth (SN12C renal): 66.5% | growth (UO-31 renal): 79.6% | growth (TK-10 renal): 47.9% | growth (ACHN renal): 98.3% | growth (A498 renal): 64.3% | growth (CCRF-CEM leukemia): 63.2% | growth (MOLT-4 leukemia): 41.1%

COc1ccccc1/C=C/C=N/NC1=NC2C(S1)N(C)C(=O)N2c1ccccc1 (stereo not drawn)
growth (SK-MEL-2 melanoma): 67.6% | growth (EKVX NSCLC): 39.4% | growth (SN12C renal): 20.6% | growth (UO-31 renal): 35.9% | growth (TK-10 renal): 68.6% | growth (ACHN renal): 24.7% | growth (CAKI-1 renal): 46.4% | growth (MOLT-4 leukemia): 4.1% (active)

COc1c([C@@H](CC(C)C)OC(C)=O)ccc2c1C(=O)OCc1cc(C)cc(O)c1O2
growth (SK-MEL-2 melanoma): 22.2% | growth (EKVX NSCLC): 37.6% | growth (SN12C renal): 27.8% | growth (UO-31 renal): 32.3% | growth (TK-10 renal): 33.6% | growth (ACHN renal): 16.1% | growth (A498 renal): 61.5% | growth (CCRF-CEM leukemia): 31.4% | growth (MOLT-4 leukemia): 21.3%

Reference: PubChem BioAssay (NCI)
